FBW7 act: human FBW7 E3 ligase activation, primary screen; normalized activity (activation), % at 26.1 µM; Q969H0; AID 1259310; AlphaScreen FBW7–phospho-cyclin E peptide binding, activator screen; hit rate 0.13% among 650,000; in the data active = normalized activity above about 1.9%;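 note: purified mutant Fbw7 with reduced substrate affinity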
Target sequence (Q969H0 whole entry, looked up): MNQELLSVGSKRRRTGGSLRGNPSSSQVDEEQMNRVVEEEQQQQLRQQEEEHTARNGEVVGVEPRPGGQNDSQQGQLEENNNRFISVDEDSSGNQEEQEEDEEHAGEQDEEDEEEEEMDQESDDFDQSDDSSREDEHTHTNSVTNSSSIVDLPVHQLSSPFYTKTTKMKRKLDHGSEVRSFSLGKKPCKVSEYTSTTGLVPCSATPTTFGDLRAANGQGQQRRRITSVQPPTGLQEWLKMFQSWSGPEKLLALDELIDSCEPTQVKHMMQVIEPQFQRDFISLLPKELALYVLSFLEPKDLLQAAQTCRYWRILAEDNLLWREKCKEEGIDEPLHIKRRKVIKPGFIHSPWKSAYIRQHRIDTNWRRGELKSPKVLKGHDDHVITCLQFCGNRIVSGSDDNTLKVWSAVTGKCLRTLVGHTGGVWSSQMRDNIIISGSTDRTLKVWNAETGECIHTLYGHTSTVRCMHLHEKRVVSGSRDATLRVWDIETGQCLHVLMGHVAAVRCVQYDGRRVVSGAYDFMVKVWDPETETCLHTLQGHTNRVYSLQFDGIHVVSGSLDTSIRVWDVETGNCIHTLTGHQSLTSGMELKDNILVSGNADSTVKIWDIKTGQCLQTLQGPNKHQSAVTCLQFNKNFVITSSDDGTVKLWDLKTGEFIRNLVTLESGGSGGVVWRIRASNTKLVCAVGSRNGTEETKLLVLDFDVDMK
TEAD-YAP block: TEAD-YAP interaction inhibition. HEK-TIYL cells, TEAD-Gal4/YAP UAS-luciferase luminescence. inhibition, % at 9.12 µM. hit rate 1.4% among 640,000. AID 1259422; in the data active = inhibition above about 32%;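 note: 0% = median of test compound wells and 100% = reference inhibitor wells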
MITF inh: human MITF inhibition, primary screen; O75030; AlphaScreen MITF homodimerization, bead proximity signal; inhibition, % at 2.6 µM; hit rate 0.91% among 650,000; AID 1259374; in the data active = inhibition above about 50%;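 note: 0% = vehicle wells with protein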
GPR151 activ: activates the human receptor GPR151; PathHunter beta-arrestin GPR151 cells, luminescence; activation, % at 11.2 µM; Q8TDV0; AID 1508602; hit rate 1% among 650,000; in the data active = activation above about 4.9%;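 note: 0% = median of compound wells and 100% = cells with positive control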
* = called active by the depositor. The list is not random: actives were taken first. Their share in the collection is about 3.5%.

SMILES	FBW7 act	TEAD-YAP block	MITF inh	GPR151 activ
O=C(Cc1cccs1)N/N=C\c1ccc(O)cc1	-0.1	-12.1	18.5	-1.6
COc1ccc(Oc2ccc(N3C(=O)c4cccc([N+](=O)[O-])c4C3=O)cc2)cc1	0.0	0.3	6.3	-0.8
CCCOc1ccc(/C(O)=C2\C(=O)C(=O)N(CCCN(C)C)C2c2ccc(OC)c(OC)c2)c(C)c1 (stereo unspecified)	0.3	32.8*	15.4	-1.8
COc1ccc(NC(=O)CCC(=O)c2ccc(C)cc2)cn1	-0.2	7.5	9.0	-0.3
CCn1c(=O)cc(SCC(=O)N2CCN(c3cccc(C)c3)C(C)C2)c2ccccc21 (stereo unspecified)	-0.2	14.4	2.9	0.4
CCN1CCN(c2ncc(-c3ccccc3)cc2C=O)CC1	-0.1	36.1*	-1.8	1.6
COC(=O)c1cc(-c2ccc(OC)cc2)no1	1.9*	-4.6	-3.4	2.8
CC(C)(C)c1ccc(C(=O)NCCOc2ccccc2Cl)cc1	0.2	66.3*	12.5	2.2
Cc1oc(-c2ccc(Cl)cc2)nc1CS(=O)CC(=O)NC(C)c1ccccc1 (stereo unspecified)	1.2	-7.4	15.1	-1.2
O=C(Nc1ccc(Nc2cc(-n3ccnc3)ncn2)cc1)C(c1ccccc1)c1ccccc1	0.3	27.5	20.6	1.0
NC(=O)c1ccccc1Nc1cc(NC(=O)Cc2ccc3c(c2)OCO3)ncc1Cl	0.2	70.4*	11.2	-0.4
CC(=O)c1cccc(-c2nc(NC3CCN(Cc4ccccc4)CC3)c3ncn(C(C)C)c3n2)c1	-0.1	73.2*	-2.5	0.6
CC1=C(C(=O)OCC2CCCO2)C(c2ccc([N+](=O)[O-])cc2)NC(=O)N1 (stereo unspecified)	-0.1	3.2	-0.8	0.0
O=C(/C=C\c1ccco1)Nc1cc([N+](=O)[O-])ccc1F	0.2	60.4*	10.2	0.7
CCOc1ccc(NC(=O)c2ccc(F)c(S(=O)(=O)N3CCN(c4ccccc4)CC3)c2)cc1	-0.1	37.5*	0.1	0.7
Cc1cc(=O)oc2cc(OCC(=O)N/N=C/c3ccc(N(C)C)cc3)ccc12	0.2	14.0	12.6	0.3
CCCCCOc1ccccc1/C=C1/C(=O)ON=C1c1ccccc1	-0.1	-6.1	62.5*	-0.5
O=C(COc1ccccc1[N+](=O)[O-])Nc1nncs1	-0.2	-10.6	12.3	-0.4
COc1cc2nc(Nc3nc4ccccc4n3C)nc(NCc3cccc(C(F)(F)F)c3)c2cc1OC	-0.2	38.8*	4.3	1.6
Cc1ccc(S(=O)(=O)N(CC(=O)NCCSc2ccccn2)c2ccccc2Cl)cc1	0.0	10.0	1.8	0.4
c1ccc(OCCNc2ncnc3nc(Nc4nccc5ccccc45)[nH]c23)cc1	-0.2	-2.2	14.2	1.7
O=C(CN1C(=O)c2ccccc2C1=O)ON=C1CCCCC1	0.3	8.2	13.7	-1.3
Cc1cc(OCC(=O)NNC(=O)CCc2ccccc2)ccc1Br	2.3*	5.9	6.8	-0.7
COc1ccccc1-n1cc(CN2CCN3C(=O)[C@H](Cc4cnc[nH]4)NC(=O)[C@H]3C2)cn1	0.1	0.7	5.2	-0.3
N#Cc1cc2c(nc1SCC(=O)Nc1nc3ccccc3s1)CCC2	0.0	90.0*	3.0	0.8
SMILES	FBW7 act	TEAD-YAP block	MITF inh	GPR151 activ
COc1ccccc1NC(=O)CN1CCN(c2nccn2-c2ccc(C)cc2)CC1	-0.5	-1.9	11.8	-1.0
CCS(=O)(=O)N1CCN=C1SCc1cccc([N+](=O)[O-])c1	0.0	5.6	34.4	0.4
COc1ccc(C(=O)c2ccc(N(C)C)cc2)c(OC)c1	0.0	54.8*	4.2	0.5
CCOc1c(Br)cc(C(=O)NN)cc1OC	0.1	51.7*	-1.1	0.6
COc1ccc(/C=C/C(=O)Nc2ccccc2C(=O)O)cc1OC	0.0	83.6*	1.4	-10.5
COc1ccc(-c2cncc3ccc(C(=O)NCc4cnc(C)cn4)nc23)cc1	-0.1	70.3*	2.9	0.0
O=C(CCc1ccco1)N1CCC(c2ccncc2)CC1	-0.1	-10.9	2.6	-1.3
Oc1ccc(/C=N/n2c(-c3ccncc3)n[nH]c2=S)cc1O	-0.1	3.9	62.9*	-1.0
CC(C)C(=O)NCCc1nc2ccccc2n1Cc1ccccc1	0.0	-4.1	7.6	-0.1
O=C(c1ccco1)N1CCN(c2nc3ccc(Cl)cc3n3cnnc23)CC1	0.0	-8.4	-6.4	-1.1
COCCN1C(=O)c2oc3ccccc3c(=O)c2C1c1ccc(C)cc1 (stereo unspecified)	0.0	8.4	17.5	-0.4
C=CCOc1ccc(/C=C2\SC(NC(C)=O)=NC2=O)cc1OCC	0.1	9.3	6.2	0.9

Screening data (PubChem)
